Measured values as given in paper PMC8384837, “Expanding the binding specificity for RNA recognition by a PUF domain”.

Biological target: PUM1 PUF domain R3-CFG (Homo sapiens, UniProt Q14671 828-1176, R936F;Q939G)
Experiment: yeast three-hybrid, YBZ-1, SC-Leu-His + 0.5 mM 3-AT, 4 days
Conditions: tags: N-Gal4 AD-HA kept; label: inside an RPR1-promoter hybrid RNA with tandem MS2 sites; ssRNA
Summary of the method: (§1)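 Repeat regions from input (SC-Leu) and selection (SC-Leu-His + 0.5 mM 3-AT) plates were PCR-amplified and Illumina-sequenced after four days of growth. The cells were strain YBZ-1 with a LexA–MS2 coat fusion and a HIS3 reporter, co-expressing Pumilio-1 PUF domain libraries and matching RNA elements from a centromeric plasmid. The interaction score is the log change in variant frequency from input to selection, taken in log2 with a pseudocount of 1 for absent variants.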

Row | Sequence | binding signal
1 | GGCUAGAACUAGUGGAUCCCCCGGCGCCCGGCGGCUCGAGCCCGGGUAAGUGUAAAUAGUCUGCAUGCCGCCGGGCGCCAUGCCUGCAGGUCGACUCUAGAAAACAUG | 3.86 log2 enrichment (interaction score)
2 | GGCUAGAACUAGUGGAUCCCCCGGCGCCCGGCGGCUCGAGCCCGGGUAAGUGUAAUUAGUCUGCAUGCCGCCGGGCGCCAUGCCUGCAGGUCGACUCUAGAAAACAUG | 2.06 log2 enrichment (interaction score)
3 | GGCUAGAACUAGUGGAUCCCCCGGCGCCCGGCGGCUCGAGCCCGGGUAAGUGUAAGUAGUCUGCAUGCCGCCGGGCGCCAUGCCUGCAGGUCGACUCUAGAAAACAUG | 1.61 log2 enrichment (interaction score)

Biological target: PUM1 PUF domain R5-SGR (Homo sapiens, UniProt Q14671 828-1176, C1007S;R1008G;Q1011R)
Experiment: as above
Conditions: tags: N-Gal4 AD-HA kept; label: inside an RPR1-promoter hybrid RNA with tandem MS2 sites; ssRNA
Summary of the method: as §1

Row | Sequence | binding signal
4 | GGCUAGAACUAGUGGAUCCCCCGGCGCCCGGCGGCUCGAGCCCGGGUAAGUGUUAAUAGUCUGCAUGCCGCCGGGCGCCAUGCCUGCAGGUCGACUCUAGAAAACAUG | 0.78 log2 enrichment (interaction score)
5 | GGCUAGAACUAGUGGAUCCCCCGGCGCCCGGCGGCUCGAGCCCGGGUAAGUGUAAAUAGUCUGCAUGCCGCCGGGCGCCAUGCCUGCAGGUCGACUCUAGAAAACAUG | 1.55 log2 enrichment (interaction score)
6 | GGCUAGAACUAGUGGAUCCCCCGGCGCCCGGCGGCUCGAGCCCGGGUAAGUGUCAAUAGUCUGCAUGCCGCCGGGCGCCAUGCCUGCAGGUCGACUCUAGAAAACAUG | 6.98 log2 enrichment (interaction score)

Biological target: PUM1 PUF domain R5-FRS (Homo sapiens, UniProt Q14671 828-1176, C1007F;Q1011S)
Experiment: as above
Conditions: tags: N-Gal4 AD-HA kept; label: inside an RPR1-promoter hybrid RNA with tandem MS2 sites; ssRNA
Summary of the method: as §1

Row | Sequence | binding signal
7 | GGCUAGAACUAGUGGAUCCCCCGGCGCCCGGCGGCUCGAGCCCGGGUAAGUGUUAAUAGUCUGCAUGCCGCCGGGCGCCAUGCCUGCAGGUCGACUCUAGAAAACAUG | 3.13 log2 enrichment (interaction score)
8 | GGCUAGAACUAGUGGAUCCCCCGGCGCCCGGCGGCUCGAGCCCGGGUAAGUGUAAAUAGUCUGCAUGCCGCCGGGCGCCAUGCCUGCAGGUCGACUCUAGAAAACAUG | 0.74 log2 enrichment (interaction score)
9 | GGCUAGAACUAGUGGAUCCCCCGGCGCCCGGCGGCUCGAGCCCGGGUAAGUGUCAAUAGUCUGCAUGCCGCCGGGCGCCAUGCCUGCAGGUCGACUCUAGAAAACAUG | 2.38 log2 enrichment (interaction score)

Biological target: PUM1 PUF domain R8-SFK (Homo sapiens, UniProt Q14671 828-1176, N1122S;Y1123F;Q1126K)
Experiment: as above
Conditions: tags: N-Gal4 AD-HA kept; label: inside an RPR1-promoter hybrid RNA with tandem MS2 sites; ssRNA
Summary of the method: as §1

Row | Sequence | binding signal
10 | GGCUAGAACUAGUGGAUCCCCCGGCGCCCGGCGGCUCGAGCCCGGGUAAGUGUAAAUAGUCUGCAUGCCGCCGGGCGCCAUGCCUGCAGGUCGACUCUAGAAAACAUG | 5.06 log2 enrichment (interaction score)
11 | GGCUAGAACUAGUGGAUCCCCCGGCGCCCGGCGGCUCGAGCCCGGGUAAGCGUAAAUAGUCUGCAUGCCGCCGGGCGCCAUGCCUGCAGGUCGACUCUAGAAAACAUG | 5.53 log2 enrichment (interaction score)
12 | GGCUAGAACUAGUGGAUCCCCCGGCGCCCGGCGGCUCGAGCCCGGGUAAGGGUAAAUAGUCUGCAUGCCGCCGGGCGCCAUGCCUGCAGGUCGACUCUAGAAAACAUG | 2.09 log2 enrichment (interaction score)
